# Results taken from the supplement of paper PMC4022240.
# ± gives the standard deviation.
# T1: HaloTag-ATRX ADD domain (163-292)
# T1 chain: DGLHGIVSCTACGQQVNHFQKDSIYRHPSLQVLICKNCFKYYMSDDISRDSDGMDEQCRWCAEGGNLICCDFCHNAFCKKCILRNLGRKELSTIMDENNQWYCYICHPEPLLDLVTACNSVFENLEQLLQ
# Key:
# Assay in all cases: peptide microarray binding signal (635 nm), min-max normalized on array (fraction of array maximum); higher = stronger binding
# [1] = biological target: T1, HaloTag-ATRX ADD domain (163-292)
# Method in brief: (§1)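 An Axon GenePix 4000B scanned the arrays at 635 nm for signal and at 532 nm to catch misprints. Those arrays held histone 13-mer peptide–cellulose conjugates printed in triplicate on nitrocellulose with a Cy3 tracer, blocked overnight at 4°C and probed for 1 h at 4°C with biotin-labelled HaloTag reader fusions (10 nM to 1 μM) plus streptavidin-Alexa Fluor 647 or with rabbit histone antibodies (1:10,000 to 1:2,000) plus anti-rabbit Alexa 647. Each binding signal is a triplicate-spot mean intensity, scaled min-max within its library.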
# [2] = biological target: HaloTag-ING2 PHD (mouse Ing2 200-280)
# Method in brief: as §1
# [3] = biological target: anti-H3K4me3 antibody ab8580
# Method in brief: as §1
# [4] = biological target: anti-H3K9me3 antibody ab8898
# Method in brief: as §1
# [5] = peptide region: H3 73-85, peptide modifications: H3T80ph, binder concentration: 1:2,000 dilution
# [6] = peptide region: H3 73-85, peptide modifications: H3T80ph, binder concentration: 1:10,000 dilution
# [7] = peptide region: H3 112-124, peptide modifications: H3K115ac H3K122ac, binder concentration: 1:2,000 dilution
# [8] = peptide region: H3 112-124, peptide modifications: H3K115ac H3K122ac, binder concentration: 1:10,000 dilution
# [9] = peptide region: H3 112-124, peptide modifications: H3K115me1 H3K122ac, binder concentration: 1:2,000 dilution
# [10] = peptide region: H3 112-124, peptide modifications: H3K115me1 H3K122ac, binder concentration: 1:10,000 dilution
# [11] = peptide region: H3 112-124, peptide modifications: H3K115ac, binder concentration: 1:2,000 dilution
# [12] = peptide region: H3 112-124, peptide modifications: H3K115ac, binder concentration: 1:10,000 dilution
# [13] = peptide region: H3 112-124, peptide modifications: H3K115ac H3R116me1, binder concentration: 1:2,000 dilution
# [14] = peptide region: H3 112-124, peptide modifications: H3K115ac H3R116me1, binder concentration: 1:10,000 dilution
binder,measurement,setting,value
EIAQDFKTDLRFQ [H3 73-85 E I A Q D F K Tph D L R F Q],peptide microarray binding signal,"[1]; peptide region: H3 73-85, peptide modifications: H3T80ph, binder concentration: 50 nM",0.00129 ± 3.8e-05
same,peptide microarray binding signal,"[1]; peptide region: H3 73-85, peptide modifications: H3T80ph, binder concentration: 500 nM",0.00386 ± 0.00022
same,peptide microarray binding signal,"[2]; peptide region: H3 73-85, peptide modifications: H3T80ph, binder concentration: 10 nM",0.00406 ± 0.00014
same,peptide microarray binding signal,"[2]; peptide region: H3 73-85, peptide modifications: H3T80ph, binder concentration: 100 nM",0.000921
same,peptide microarray binding signal,[3]; [5],0.000547 ± 3.5e-05
same,peptide microarray binding signal,[3]; [6],0.000685 ± 7.2e-06
same,peptide microarray binding signal,[4]; [5],0.00186 ± 2e-05
same,peptide microarray binding signal,[4]; [6],0.00127 ± 4.6e-05
IHAKRVTIMPKDI [H3 112-124 I H A Kac R V T I M P Kac D I],peptide microarray binding signal,"[1]; peptide region: H3 112-124, peptide modifications: H3K115ac H3K122ac, binder concentration: 50 nM",0.00947 ± 0.0003
same,peptide microarray binding signal,"[1]; peptide region: H3 112-124, peptide modifications: H3K115ac H3K122ac, binder concentration: 500 nM",0.0259 ± 0.00095
same,peptide microarray binding signal,"[2]; peptide region: H3 112-124, peptide modifications: H3K115ac H3K122ac, binder concentration: 10 nM",0.0323 ± 0.0014
same,peptide microarray binding signal,"[2]; peptide region: H3 112-124, peptide modifications: H3K115ac H3K122ac, binder concentration: 100 nM",0.0605 ± 0.013
same,peptide microarray binding signal,[3]; [7],0.00336 ± 0.0003
same,peptide microarray binding signal,[3]; [8],0.00417 ± 0.0002
same,peptide microarray binding signal,[4]; [7],0.00288 ± 0.00013
same,peptide microarray binding signal,[4]; [8],0.00242 ± 9.5e-05
IHAKRVTIMPKDI [H3 112-124 I H A Kme R V T I M P Kac D I],peptide microarray binding signal,"[1]; peptide region: H3 112-124, peptide modifications: H3K115me1 H3K122ac, binder concentration: 50 nM",0.00345 ± 6.5e-05
same,peptide microarray binding signal,"[1]; peptide region: H3 112-124, peptide modifications: H3K115me1 H3K122ac, binder concentration: 500 nM",0.0061 ± 0.00013
same,peptide microarray binding signal,"[2]; peptide region: H3 112-124, peptide modifications: H3K115me1 H3K122ac, binder concentration: 10 nM",0.00746 ± 0.00035
same,peptide microarray binding signal,"[2]; peptide region: H3 112-124, peptide modifications: H3K115me1 H3K122ac, binder concentration: 100 nM",0.0111 ± 0.00029
same,peptide microarray binding signal,[3]; [9],0.00249 ± 0.0011
same,peptide microarray binding signal,[3]; [10],0.001484 ± 1.4e-05
same,peptide microarray binding signal,[4]; [9],0.000997 ± 1.4e-05
same,peptide microarray binding signal,[4]; [10],0.00104 ± 2.8e-05
IHAKRVTIMPKDI [H3 112-124 I H A Kac R V T I M P K D I],peptide microarray binding signal,"[1]; peptide region: H3 112-124, peptide modifications: H3K115ac, binder concentration: 50 nM",0.0131 ± 0.00019
same,peptide microarray binding signal,"[1]; peptide region: H3 112-124, peptide modifications: H3K115ac, binder concentration: 500 nM",0.0422 ± 0.0053
same,peptide microarray binding signal,"[2]; peptide region: H3 112-124, peptide modifications: H3K115ac, binder concentration: 10 nM",0.0158 ± 0.0028
same,peptide microarray binding signal,"[2]; peptide region: H3 112-124, peptide modifications: H3K115ac, binder concentration: 100 nM",0.0152 ± 0.00051
same,peptide microarray binding signal,[3]; [11],0.00323 ± 0.00038
same,peptide microarray binding signal,[3]; [12],0.00228 ± 0.00013
same,peptide microarray binding signal,[4]; [11],0.00832 ± 0.00014
same,peptide microarray binding signal,[4]; [12],0.00329 ± 0.00029
IHAKRVTIMPKDI [H3 112-124 I H A Kac Rme V T I M P K D I],peptide microarray binding signal,"[1]; peptide region: H3 112-124, peptide modifications: H3K115ac H3R116me1, binder concentration: 50 nM",0.0108 ± 0.00025
same,peptide microarray binding signal,"[1]; peptide region: H3 112-124, peptide modifications: H3K115ac H3R116me1, binder concentration: 500 nM",0.0193 ± 0.00083
same,peptide microarray binding signal,"[2]; peptide region: H3 112-124, peptide modifications: H3K115ac H3R116me1, binder concentration: 10 nM",0.0322 ± 0.0019
same,peptide microarray binding signal,"[2]; peptide region: H3 112-124, peptide modifications: H3K115ac H3R116me1, binder concentration: 100 nM",0.0449 ± 0.0042
same,peptide microarray binding signal,[3]; [13],0.00519 ± 0.0005
same,peptide microarray binding signal,[3]; [14],0.00542 ± 0.00027
same,peptide microarray binding signal,[4]; [13],0.00293 ± 0.00034
same,peptide microarray binding signal,[4]; [14],0.00254 ± 3.9e-05
